Data from paper PMC5540273 (PLoS ONE, 2017).

Key:
Details in all cases: concentration: 1 μM, replicates: in singlicate; n = 1
[1] = test system: PAK4
[2] = test system: PAK6
[3] = test system: PAK7
[4] = test system: T1, PCTK1
T1 construct: gene CDK16

[5] = test system: T2, PCTK2
T2 construct: gene CDK17

[6] = test system: T3, PCTK3
T3 construct: gene CDK18

[7] = test system: PDGFRA
[8] = test system: PDGFRB
[9] = test system: PDPK1
[10] = test system: PFTAIRE2
[11] = test system: T4, PFTK1
T4 construct: gene CDK14

[12] = test system: PHKG1
[13] = test system: PHKG2
[14] = test system: PIK3C2B
[15] = test system: PIK3C2G
[16] = test system: PIK3CA
[17] = test system: PIK3CB
[18] = test system: PIK3CD
[19] = test system: PIK3CG
[20] = test system: T5, PIK4CB
T5 construct: gene PI4KB
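Further: KINOMEscan kinase panel screen.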

SMILES: COCCNC(=O)c1ccc(-c2cc(C(=O)NC3CC3)cc(F)c2C)cc1 [GW868318]
- %Inh [1]: 20%
- %Inh [2]: 18%
- %Inh [3]: 24%
- %Inh [4]: 8%
- %Inh [5]: 0%
- %Inh [6]: 20%
- %Inh [7]: 32%
- %Inh [8]: 51%
- %Inh [9]: 8%
- %Inh [10]: 0%
- %Inh [11]: 18%
- %Inh [12]: 6%
- %Inh [13]: 0%
- %Inh [14]: 0%
- %Inh [15]: 38%
- %Inh [16]: 28%
- %Inh [17]: 49%
- %Inh [18]: 42%
- %Inh [19]: 29%
- %Inh [20]: 40%

SMILES: c1ccc(-c2cc(-c3c[nH]nc3-c3ccccn3)ccn2)cc1 [GW576604]
- %Inh [1]: 0%
- %Inh [2]: 0%
- %Inh [3]: 0%
- %Inh [4]: 0%
- %Inh [5]: 0%
- %Inh [6]: 36%
- %Inh [7]: 0%
- %Inh [8]: 17%
- %Inh [9]: 0%
- %Inh [10]: 16%
- %Inh [11]: 39%
- %Inh [12]: 0%
- %Inh [13]: 0%
- %Inh [14]: 0%
- %Inh [15]: 0%
- %Inh [16]: 0%
- %Inh [17]: 0%
- %Inh [18]: 0%
- %Inh [19]: 0%
- %Inh [20]: 0%

SMILES: Cc1cccc(Cn2ccn3c(=O)cc(N4CCOCC4)nc23)c1 [GSK2297542]
- %Inh [1]: 25%
- %Inh [2]: 53%
- %Inh [3]: 22%
- %Inh [4]: 6%
- %Inh [5]: 16%
- %Inh [6]: 19%
- %Inh [7]: 0%
- %Inh [8]: 40%
- %Inh [9]: 11%
- %Inh [10]: 27%
- %Inh [11]: 15%
- %Inh [12]: 1%
- %Inh [13]: 8%
- %Inh [14]: 4%
- %Inh [15]: 0%
- %Inh [16]: 12%
- %Inh [17]: 100%
- %Inh [18]: 52%
- %Inh [19]: 10%
- %Inh [20]: 0%

SMILES: Cn1ccc2ncnc(Oc3ccc(NC(=O)Nc4ccncc4)c(Cl)c3)c21
- %Inh [1]: 3%
- %Inh [2]: 1%
- %Inh [3]: 0%
- %Inh [4]: 0%
- %Inh [5]: 0%
- %Inh [6]: 0%
- %Inh [7]: 27%
- %Inh [8]: 16%
- %Inh [9]: 36%
- %Inh [10]: 0%
- %Inh [11]: 0%
- %Inh [12]: 0%
- %Inh [13]: 5%
- %Inh [14]: 16%
- %Inh [15]: 43%
- %Inh [16]: 11%
- %Inh [17]: 0%
- %Inh [18]: 26%
- %Inh [19]: 26%
- %Inh [20]: 0%

SMILES: Cc1cccc(-c2nc(-c3ccc(S(C)(=O)=O)cc3)sc2-c2ccncc2)c1
- %Inh [1]: 10%
- %Inh [2]: 18%
- %Inh [3]: 0%
- %Inh [4]: 0%
- %Inh [5]: 0%
- %Inh [6]: 0%
- %Inh [7]: 10%
- %Inh [8]: 0%
- %Inh [9]: 26%
- %Inh [10]: 10%
- %Inh [11]: 0%
- %Inh [12]: 0%
- %Inh [13]: 0%
- %Inh [14]: 0%
- %Inh [15]: 49%
- %Inh [16]: 20%
- %Inh [17]: 1%
- %Inh [18]: 25%
- %Inh [19]: 10%
- %Inh [20]: 0%

SMILES: CCCCCc1nc2c(N)ncnc2n1CCCCC [SKF-97255]
- %Inh [1]: 6%
- %Inh [2]: 0%
- %Inh [3]: 0%
- %Inh [4]: 0%
- %Inh [5]: 0%
- %Inh [6]: 0%
- %Inh [7]: 0%
- %Inh [8]: 73%
- %Inh [9]: 0%
- %Inh [10]: 0%
- %Inh [11]: 2%
- %Inh [12]: 9%
- %Inh [13]: 0%
- %Inh [14]: 0%
- %Inh [15]: 0%
- %Inh [16]: 14%
- %Inh [17]: 0%
- %Inh [18]: 0%
- %Inh [19]: 15%
- %Inh [20]: 1%

SMILES: COc1ccc(S(=O)(=O)NC2CCN(c3cc(C)nc(Nc4cccc(C#N)c4)n3)CC2)cc1.O=C(O)C(F)(F)F [GSK1653539]
- %Inh [1]: 0%
- %Inh [2]: 0%
- %Inh [3]: 30%
- %Inh [4]: 0%
- %Inh [5]: 0%
- %Inh [6]: 0%
- %Inh [7]: 0%
- %Inh [8]: 12%
- %Inh [9]: 0%
- %Inh [10]: 3%
- %Inh [11]: 11%
- %Inh [12]: 0%
- %Inh [13]: 9%
- %Inh [14]: 12%
- %Inh [15]: 0%
- %Inh [16]: 6%
- %Inh [17]: 100%
- %Inh [18]: 0%
- %Inh [19]: 33%
- %Inh [20]: 0%

SMILES: CC(C)Oc1ccc2c(-c3ccnc(Nc4ccc(N5CCN(C)CC5)cc4)n3)cnn2n1 [GW696155]
- %Inh [1]: 47%
- %Inh [2]: 56%
- %Inh [3]: 44%
- %Inh [4]: 99.3%
- %Inh [5]: 93.5%
- %Inh [6]: 60%
- %Inh [7]: 55%
- %Inh [8]: 97.2%
- %Inh [9]: 27%
- %Inh [10]: 34%
- %Inh [11]: 55%
- %Inh [12]: 51%
- %Inh [13]: 84%
- %Inh [14]: 0%
- %Inh [15]: 0%
- %Inh [16]: 0%
- %Inh [17]: 21%
- %Inh [18]: 45%
- %Inh [19]: 30%
- %Inh [20]: 33%

SMILES: Fc1ccc(-c2nn3c(OCC(F)(F)F)cccc3c2-c2ccncc2)cc1 [GW514784]
- %Inh [1]: 0%
- %Inh [2]: 0%
- %Inh [3]: 16%
- %Inh [4]: 0%
- %Inh [5]: 15%
- %Inh [6]: 0%
- %Inh [7]: 0%
- %Inh [8]: 21%
- %Inh [9]: 0%
- %Inh [10]: 7%
- %Inh [11]: 3%
- %Inh [12]: 0%
- %Inh [13]: 0%
- %Inh [14]: 0%
- %Inh [15]: 0%
- %Inh [16]: 0%
- %Inh [17]: 0%
- %Inh [18]: 30%
- %Inh [19]: 0%
- %Inh [20]: 0%

SMILES: COc1cc2c(cc1OCCN1CCN(C)CC1)ncc1c3ccc(C#N)cc3[nH]c21
- %Inh [1]: 7%
- %Inh [2]: 18%
- %Inh [3]: 4%
- %Inh [4]: 0%
- %Inh [5]: 12%
- %Inh [6]: 4%
- %Inh [7]: 97.7%
- %Inh [8]: 94.7%
- %Inh [9]: 0%
- %Inh [10]: 58%
- %Inh [11]: 18%
- %Inh [12]: 98.2%
- %Inh [13]: 99.8%
- %Inh [14]: 0%
- %Inh [15]: 25%
- %Inh [16]: 0%
- %Inh [17]: 0%
- %Inh [18]: 0%
- %Inh [19]: 0%
- %Inh [20]: 0%
